Laboratory results taken from PubChem BioAssay (Tox21).
Inconclusive results are not listed. Unmarked numbers belong to inactive results. Active and inactive are the calls of the source. Calls follow the shape of the dose curve; as a rule, active = well fitted inhibition curve with a large enough effect in the repeat runs; inconclusive = weak or mixed curves; inactive = flat fitted curve, though single readings scatter.

Each molecule was assayed against Luciferin 4-monooxygenase (Photinus pyralis) (UniProt P08659) (assay: qHTS assay to identify small molecule inhibitors of firefly luciferase (AID 1224835; also: nearly all actives have a fitted effect of over 25% in size)). Details: purified P. pyralis luciferase, luminescence inhibition; series mostly up to 115 µM; activity change, negative = inhibition: at the top concentration.
Excerpt: U.S. Tox21 Program National Center for Advancing Translational Sciences [NCATS] NIH Chemical Genomics Center [NCGC] U.S. Environmental Protection Agency [EPA] National Institutes of Environmental Health Sciences [NIEHS] National Toxicology Program [NTP] U.S. Food and Drug Administration [FDA] Tox21 Assay Overview: Firefly (Photinus pyralis) luciferase is one of the most commonly used transcriptional reporters. Firefly luciferase reporter-gene assays are generally considered one of the most sensitive assay types (Wood, 1995; Wood, 1998). However, it was initially observed, in 1991, by Thompson et al., that compounds that resemble the substrates of firefly luciferase (FLuc) can act as competitive inhibitors of the enzyme, and that these compounds, upon interaction with luciferase in the cell, can actually stabilize the protein and increase its half-life. Previous profiling work by other groups to determine the prevalence of compounds that affect FLuc enzymatic activity (PubChem AID 411) identified that ~3% of the MLSMR library (then at ~72K) inhibited FLuc. […] Thus the Tox21 10K library is profiled for activity against FLuc using a biochemical assay of purified FLuc and KM concentrations of FLuc substrates (D-luciferin and ATP).
These assay plates were then treated with 23nL of compound or DMSO using a Kalypsys pin tool, which allows for delivery of a 6-point interplate titration of each compound to the assay plate (quantitative HTS.) 1 uL of firefly luciferase mix (containing 50 mM Tris acetate, pH 7.6, 0.04 uM P. pyralis luciferase, 0.01% Tween, 0.05% BSA and dH2O) was then delivered by FRD to each well. Luciferase activity was then measured using a ViewLux CCD imager.
% is scaled to controls: 0 for no effect and ±100 for the full control effect; potency is read from the fitted curve at half-maximal effect.

Sequence of Luciferin 4-monooxygenase (Photinus pyralis) (P08659 whole entry, looked up): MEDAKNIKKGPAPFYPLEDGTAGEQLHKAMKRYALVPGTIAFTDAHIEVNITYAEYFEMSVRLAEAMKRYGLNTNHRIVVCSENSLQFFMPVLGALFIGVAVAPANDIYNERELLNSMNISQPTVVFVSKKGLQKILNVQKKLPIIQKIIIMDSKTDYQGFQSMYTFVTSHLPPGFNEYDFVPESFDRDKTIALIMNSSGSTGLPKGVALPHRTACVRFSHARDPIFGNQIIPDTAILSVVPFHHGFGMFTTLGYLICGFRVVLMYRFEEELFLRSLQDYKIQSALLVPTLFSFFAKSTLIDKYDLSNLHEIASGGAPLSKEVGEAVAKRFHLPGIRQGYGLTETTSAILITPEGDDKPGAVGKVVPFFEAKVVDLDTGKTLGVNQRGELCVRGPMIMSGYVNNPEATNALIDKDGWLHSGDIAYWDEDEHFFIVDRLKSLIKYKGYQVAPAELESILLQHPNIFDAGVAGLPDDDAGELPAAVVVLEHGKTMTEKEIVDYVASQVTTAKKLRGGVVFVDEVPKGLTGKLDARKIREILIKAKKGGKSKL

Structure (SMILES)	activity change, negative = inhibition	Potency
O=[N+]([O-])c1ccc(F)c([N+](=O)[O-])c1	-5.89%	
CCCCOC(=O)c1ccccc1C(=O)OCc1ccccc1		inactive
O=C(CBr)Nc1ccc(Cl)cc1C(=O)c1ccccc1F	2.05% [at 52.9 µM]	
CCOS(C)(=O)=O	0.343%	
CCCN(CCC)c1c([N+](=O)[O-])cc(S(C)(=O)=O)cc1[N+](=O)[O-]	2.78%	
COCCOCCO	4.76%	
O=C(NCc1cccnc1)Nc1ccc([N+](=O)[O-])cc1	-4.45%	
CC(=O)NC1CCSC1=O (stereo not given)	4.92% [at 52.9 µM]	
CN(N=O)c1ccc([N+](=O)[O-])cc1	0.783%	
CC(Cl)C(C)Cl (stereo not given)	0.196%	
ClP(Cl)(Cl)(Cl)Cl		31.9 µM (active)
CCOP(=S)(Oc1ccc([N+](=O)[O-])cc1)c1ccccc1 (stereo not given)	1.55%	
O=C(CBr)OCc1ccccc1	-16.5%	
N#CCc1ccccc1	0.696%	
CC(C)(C)c1cc([N+](=O)[O-])cc([N+](=O)[O-])c1O		70.8 µM (active)
CCCCC(CC)COP(=O)(Oc1ccccc1)Oc1ccccc1 (stereo not given)	-0.787%	
C=CCC1([C@H](C)CCC)C(=O)NC(=O)NC1=O	0.604%	
Cl/C=C\Cl	-1.42%	
CC(C)O.CC(C)O.OCCN(CCO)CCO.OCCN(CCO)CCO.[Ti]	-3.71%	
CCCCC(O)(Cn1cncn1)c1ccc(Cl)cc1Cl (stereo not given)	10.8%	

Structure (SMILES)	activity change, negative = inhibition	Potency
O=C(NC(=O)c1c(F)cccc1F)Nc1ccc(OC(F)(F)C(F)OC(F)(F)F)c(Cl)c1 (stereo not given)	0.775% [at 52.9 µM]	
ClCc1ccccc1	0.203%	
CC1C(=O)C[C@]2(C(C)C)C[C@H]12 (stereo not given in full)	2.84%	
CCCC(=O)Cl	0.231%	
CN1C(=O)C(O)N=C(c2ccccc2)c2cc(Cl)ccc21 (stereo not given)	5.89%	
O=C(OC1CCCCC1)c1ccccc1C(=O)OC1CCCCC1	4.61%	
O=C(O)COc1ccc(Cl)cc1	-10.7%	
COc1cc(Cl)c(OC)cc1Cl	-0.615%	
COCC(C)N(C(=O)CCl)c1c(C)csc1C (stereo not given)	1.44%	
[CH3][Sn]([CH3])([Cl])[Cl]		inactive
COP(=S)(OC)Oc1cc(Cl)c(I)cc1Cl		79.6 µM (active)
COP(=S)(OC)Oc1ccc([N+](=O)[O-])cc1Cl		35.6 µM (active)
O=S(=O)(Cl)c1ccccc1	0.632%	
ClC=C(Cl)Cl	-0.185%	
C=CC(=O)OCCCCO	1.61%	
O=C1C(=O)c2cccc3cccc1c23	0.648%	
CC(C)(OO)c1ccccc1	-0.691%	
[O-][Cl+]O	-0.475%	
CO/C=C(/C(=O)OC)c1ccccc1COc1cccc(C(F)(F)F)n1	4.15%	
CCOc1ccc(C(C)(C)COCc2cccc(Oc3ccccc3)c2)cc1	0.257%	
